Test [1] has as its target Serine/threonine-protein kinase SIK1 (Homo sapiens) (UniProt P57059). The conditions noted are these: at 10 µM.
Test [2] concerns the target SRSF protein kinase 1 (Homo sapiens) (UniProt Q96SB4). To be noted: at 1 µM.
For test [3] the target is unchanged. To be noted: at 10 µM.
Test [4] addresses SRSF protein kinase 2 (Homo sapiens) (UniProt P78362). To be noted: at 1 µM.
Test [5] has the same target. To be noted: at 10 µM.
Test [6] addresses Serine/threonine-protein kinase 33 (Homo sapiens) (UniProt Q9BYT3). To be noted: at 1 µM.
Test [7] shares this target. To be noted: at 10 µM.
Test [8] addresses Serine/threonine-protein kinase PLK2 (Homo sapiens) (UniProt Q9NYY3). The conditions noted are these: at 1 µM.
Test [9] shares this target. To be noted: at 10 µM.
The target in test [10] is Tyrosine-protein kinase SYK (Homo sapiens) (UniProt P43405). To be noted: at 1 µM.
Test [11] has the same target. To be noted: at 10 µM.
Test [12] deals with T1, Mitogen-activated protein kinase kinase kinase 7 (Homo sapiens) (UniProt O43318).
T1 sequence (whole entry): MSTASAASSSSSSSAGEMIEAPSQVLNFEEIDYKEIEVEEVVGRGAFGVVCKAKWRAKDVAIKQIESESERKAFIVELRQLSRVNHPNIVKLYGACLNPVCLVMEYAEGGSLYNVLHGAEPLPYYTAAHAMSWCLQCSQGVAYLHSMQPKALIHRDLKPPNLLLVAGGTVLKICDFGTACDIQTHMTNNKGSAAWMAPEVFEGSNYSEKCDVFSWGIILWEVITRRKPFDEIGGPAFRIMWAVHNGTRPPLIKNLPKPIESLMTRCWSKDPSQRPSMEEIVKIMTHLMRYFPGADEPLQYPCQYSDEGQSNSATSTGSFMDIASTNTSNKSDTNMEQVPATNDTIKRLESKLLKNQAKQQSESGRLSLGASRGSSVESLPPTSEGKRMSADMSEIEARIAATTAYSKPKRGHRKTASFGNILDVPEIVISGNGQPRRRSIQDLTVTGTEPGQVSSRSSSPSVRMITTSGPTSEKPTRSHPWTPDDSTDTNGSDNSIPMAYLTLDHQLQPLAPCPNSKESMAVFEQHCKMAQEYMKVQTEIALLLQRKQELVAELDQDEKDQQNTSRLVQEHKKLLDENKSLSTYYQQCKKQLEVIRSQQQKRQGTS
The conditions noted are these: at 1 µM.

The target of test [13] is T1, Mitogen-activated protein kinase kinase kinase 7 (Homo sapiens). The conditions noted are these: at 10 µM.
For test [14], the target named is T2, Serine/threonine-protein kinase TAO1 (Homo sapiens) (UniProt Q7L7X3).
T2 sequence (whole entry): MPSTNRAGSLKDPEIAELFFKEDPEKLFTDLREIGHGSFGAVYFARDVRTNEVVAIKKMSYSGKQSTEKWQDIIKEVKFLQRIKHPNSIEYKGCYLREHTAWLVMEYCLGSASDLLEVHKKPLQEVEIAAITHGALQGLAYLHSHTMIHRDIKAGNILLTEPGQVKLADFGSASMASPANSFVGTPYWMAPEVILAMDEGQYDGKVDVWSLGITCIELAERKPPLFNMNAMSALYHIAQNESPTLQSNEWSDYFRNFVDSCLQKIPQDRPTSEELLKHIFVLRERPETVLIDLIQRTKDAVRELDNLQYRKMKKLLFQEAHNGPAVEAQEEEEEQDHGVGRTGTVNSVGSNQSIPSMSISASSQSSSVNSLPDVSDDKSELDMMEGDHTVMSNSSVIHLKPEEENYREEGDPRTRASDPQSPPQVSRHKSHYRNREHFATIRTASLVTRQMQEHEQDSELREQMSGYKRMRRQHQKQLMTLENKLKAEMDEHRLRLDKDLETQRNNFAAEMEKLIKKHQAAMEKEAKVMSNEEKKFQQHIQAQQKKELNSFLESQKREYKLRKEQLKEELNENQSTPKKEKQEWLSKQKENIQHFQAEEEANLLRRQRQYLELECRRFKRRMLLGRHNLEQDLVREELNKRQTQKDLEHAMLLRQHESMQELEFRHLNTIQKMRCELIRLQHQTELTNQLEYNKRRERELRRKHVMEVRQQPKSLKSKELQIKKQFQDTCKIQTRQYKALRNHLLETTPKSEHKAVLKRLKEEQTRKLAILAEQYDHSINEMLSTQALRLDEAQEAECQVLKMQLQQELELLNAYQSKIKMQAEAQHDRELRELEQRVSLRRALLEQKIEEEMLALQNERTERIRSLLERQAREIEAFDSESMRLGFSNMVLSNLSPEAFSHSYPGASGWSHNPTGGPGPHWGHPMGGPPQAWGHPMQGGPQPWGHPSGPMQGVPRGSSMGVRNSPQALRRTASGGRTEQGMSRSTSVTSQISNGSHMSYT
The conditions noted are these: at 1 µM.

Test [15] has as its target T2, Serine/threonine-protein kinase TAO1 (Homo sapiens). To be noted: at 10 µM.
The target of test [16] is T3, Serine/threonine-protein kinase TAO2 (Homo sapiens) (UniProt Q9UL54).
T3 sequence (whole entry): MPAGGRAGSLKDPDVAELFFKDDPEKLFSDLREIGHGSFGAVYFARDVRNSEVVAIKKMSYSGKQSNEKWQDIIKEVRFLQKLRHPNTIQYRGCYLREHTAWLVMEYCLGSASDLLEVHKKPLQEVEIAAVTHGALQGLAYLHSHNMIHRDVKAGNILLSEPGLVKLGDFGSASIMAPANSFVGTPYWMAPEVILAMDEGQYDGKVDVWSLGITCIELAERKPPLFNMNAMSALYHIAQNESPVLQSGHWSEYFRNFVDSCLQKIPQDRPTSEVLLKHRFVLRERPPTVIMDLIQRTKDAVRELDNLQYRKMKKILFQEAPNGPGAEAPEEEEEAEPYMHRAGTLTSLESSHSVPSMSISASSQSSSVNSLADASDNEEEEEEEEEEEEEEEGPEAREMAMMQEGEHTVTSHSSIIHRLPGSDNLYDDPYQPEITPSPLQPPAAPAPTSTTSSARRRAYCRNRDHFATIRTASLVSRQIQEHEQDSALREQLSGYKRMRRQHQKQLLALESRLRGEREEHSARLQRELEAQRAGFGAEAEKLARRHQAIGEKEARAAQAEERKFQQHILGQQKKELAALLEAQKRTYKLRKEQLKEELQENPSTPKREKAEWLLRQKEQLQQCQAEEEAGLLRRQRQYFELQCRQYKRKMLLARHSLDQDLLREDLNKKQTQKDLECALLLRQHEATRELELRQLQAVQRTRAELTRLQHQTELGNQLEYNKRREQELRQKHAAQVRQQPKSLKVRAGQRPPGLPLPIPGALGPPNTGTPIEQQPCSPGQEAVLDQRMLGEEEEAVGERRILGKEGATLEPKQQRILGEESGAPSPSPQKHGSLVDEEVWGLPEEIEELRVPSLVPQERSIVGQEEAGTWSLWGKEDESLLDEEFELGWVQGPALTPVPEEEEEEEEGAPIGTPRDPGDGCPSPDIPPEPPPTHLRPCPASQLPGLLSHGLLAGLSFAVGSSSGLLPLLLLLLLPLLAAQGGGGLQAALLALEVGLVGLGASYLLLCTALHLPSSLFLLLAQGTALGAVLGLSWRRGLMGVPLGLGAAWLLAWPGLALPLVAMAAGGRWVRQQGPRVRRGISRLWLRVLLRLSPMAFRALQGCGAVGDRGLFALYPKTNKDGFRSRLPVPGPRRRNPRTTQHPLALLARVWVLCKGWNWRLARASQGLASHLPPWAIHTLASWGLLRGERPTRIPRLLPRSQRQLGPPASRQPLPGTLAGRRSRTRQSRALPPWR
To be noted: at 1 µM.

Test [17] addresses T3, Serine/threonine-protein kinase TAO2 (Homo sapiens). The conditions noted are these: at 10 µM.
In test [18] the target is T4, Serine/threonine-protein kinase TAO3 (Homo sapiens) (UniProt Q9H2K8).
T4 sequence (whole entry): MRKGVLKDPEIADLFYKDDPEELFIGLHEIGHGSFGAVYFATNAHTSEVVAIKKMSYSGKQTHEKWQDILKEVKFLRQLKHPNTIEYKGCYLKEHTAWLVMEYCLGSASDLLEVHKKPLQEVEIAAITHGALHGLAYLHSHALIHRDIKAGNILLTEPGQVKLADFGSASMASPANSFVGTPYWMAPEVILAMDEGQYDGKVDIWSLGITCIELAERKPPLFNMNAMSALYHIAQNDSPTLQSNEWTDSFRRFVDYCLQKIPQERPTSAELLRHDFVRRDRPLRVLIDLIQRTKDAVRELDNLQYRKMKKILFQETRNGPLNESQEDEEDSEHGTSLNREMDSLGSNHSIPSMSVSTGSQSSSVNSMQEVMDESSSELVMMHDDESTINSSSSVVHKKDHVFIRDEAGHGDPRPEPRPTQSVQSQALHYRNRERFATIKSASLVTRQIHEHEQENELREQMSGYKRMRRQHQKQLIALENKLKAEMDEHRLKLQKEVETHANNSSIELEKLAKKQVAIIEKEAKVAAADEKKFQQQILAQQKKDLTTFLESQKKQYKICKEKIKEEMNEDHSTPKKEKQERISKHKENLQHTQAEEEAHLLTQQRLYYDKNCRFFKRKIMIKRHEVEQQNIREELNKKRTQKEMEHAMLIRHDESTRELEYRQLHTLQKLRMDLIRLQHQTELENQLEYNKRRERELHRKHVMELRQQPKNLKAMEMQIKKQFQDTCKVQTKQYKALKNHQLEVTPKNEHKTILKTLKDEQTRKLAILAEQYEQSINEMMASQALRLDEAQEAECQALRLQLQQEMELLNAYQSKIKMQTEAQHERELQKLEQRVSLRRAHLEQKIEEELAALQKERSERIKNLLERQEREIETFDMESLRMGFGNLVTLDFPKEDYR
To be noted: at 1 µM.

Test [19] has as its target T4, Serine/threonine-protein kinase TAO3 (Homo sapiens). To be noted: at 10 µM.
The target in test [20] is T5, Serine/threonine-protein kinase TBK1 (Homo sapiens) (UniProt Q9UHD2).
T5 sequence (whole entry): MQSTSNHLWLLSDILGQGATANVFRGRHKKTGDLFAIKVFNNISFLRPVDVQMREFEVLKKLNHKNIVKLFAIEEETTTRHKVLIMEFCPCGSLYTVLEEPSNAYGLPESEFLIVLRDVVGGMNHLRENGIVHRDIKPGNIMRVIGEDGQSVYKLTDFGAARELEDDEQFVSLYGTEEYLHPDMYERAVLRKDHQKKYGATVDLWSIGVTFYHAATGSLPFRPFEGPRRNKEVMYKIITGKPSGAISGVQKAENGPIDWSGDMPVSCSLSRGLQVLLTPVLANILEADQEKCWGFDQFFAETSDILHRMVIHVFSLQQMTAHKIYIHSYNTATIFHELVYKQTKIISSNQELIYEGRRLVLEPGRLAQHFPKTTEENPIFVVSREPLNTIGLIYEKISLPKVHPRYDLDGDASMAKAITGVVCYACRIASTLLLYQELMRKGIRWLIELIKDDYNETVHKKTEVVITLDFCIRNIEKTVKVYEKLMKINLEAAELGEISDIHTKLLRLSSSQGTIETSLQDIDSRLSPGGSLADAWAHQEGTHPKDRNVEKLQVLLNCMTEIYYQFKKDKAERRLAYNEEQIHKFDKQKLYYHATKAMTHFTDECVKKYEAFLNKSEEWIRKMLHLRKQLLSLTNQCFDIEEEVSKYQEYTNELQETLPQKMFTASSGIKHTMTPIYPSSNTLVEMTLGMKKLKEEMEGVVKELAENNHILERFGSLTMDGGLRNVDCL
To be noted: at 1 µM.

SRSF protein kinase 2 (Homo sapiens), sequence (P78362 whole entry, looked up): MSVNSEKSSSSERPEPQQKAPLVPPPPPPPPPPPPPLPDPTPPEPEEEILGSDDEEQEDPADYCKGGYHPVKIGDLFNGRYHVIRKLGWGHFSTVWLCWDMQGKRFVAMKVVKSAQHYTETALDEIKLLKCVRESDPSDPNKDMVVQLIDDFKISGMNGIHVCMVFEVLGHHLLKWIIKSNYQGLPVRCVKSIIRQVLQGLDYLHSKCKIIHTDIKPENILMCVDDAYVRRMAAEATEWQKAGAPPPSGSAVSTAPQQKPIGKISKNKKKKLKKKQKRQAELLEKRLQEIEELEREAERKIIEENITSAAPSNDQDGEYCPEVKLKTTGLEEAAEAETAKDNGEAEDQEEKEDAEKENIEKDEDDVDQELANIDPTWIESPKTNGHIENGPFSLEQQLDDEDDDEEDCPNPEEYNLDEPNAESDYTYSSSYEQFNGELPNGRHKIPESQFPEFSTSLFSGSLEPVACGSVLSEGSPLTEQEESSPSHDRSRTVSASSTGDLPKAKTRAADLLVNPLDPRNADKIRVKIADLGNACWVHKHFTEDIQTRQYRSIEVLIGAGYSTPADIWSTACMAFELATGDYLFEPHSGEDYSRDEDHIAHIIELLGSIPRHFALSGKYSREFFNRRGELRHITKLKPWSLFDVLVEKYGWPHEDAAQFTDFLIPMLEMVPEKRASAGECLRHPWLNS
SRSF protein kinase 1 (Homo sapiens), sequence (Q96SB4 whole entry): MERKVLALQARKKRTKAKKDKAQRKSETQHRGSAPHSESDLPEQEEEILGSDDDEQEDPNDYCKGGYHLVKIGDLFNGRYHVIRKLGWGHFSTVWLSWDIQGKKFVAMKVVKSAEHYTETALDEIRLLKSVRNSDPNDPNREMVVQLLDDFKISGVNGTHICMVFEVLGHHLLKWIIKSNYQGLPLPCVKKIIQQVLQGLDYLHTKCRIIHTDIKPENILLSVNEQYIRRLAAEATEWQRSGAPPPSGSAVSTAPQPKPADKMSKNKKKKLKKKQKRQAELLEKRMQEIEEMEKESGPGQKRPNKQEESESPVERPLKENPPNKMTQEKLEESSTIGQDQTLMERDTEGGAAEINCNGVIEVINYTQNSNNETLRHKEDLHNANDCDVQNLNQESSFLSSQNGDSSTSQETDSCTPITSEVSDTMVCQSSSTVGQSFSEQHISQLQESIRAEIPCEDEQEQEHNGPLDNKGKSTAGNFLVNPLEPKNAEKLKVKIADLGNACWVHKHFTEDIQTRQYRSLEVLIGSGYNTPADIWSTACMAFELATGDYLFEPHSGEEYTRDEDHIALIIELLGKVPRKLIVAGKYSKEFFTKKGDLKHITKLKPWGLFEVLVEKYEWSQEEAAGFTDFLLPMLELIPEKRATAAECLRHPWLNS
Serine/threonine-protein kinase PLK2 (Homo sapiens), sequence (Q9NYY3 whole entry, looked up): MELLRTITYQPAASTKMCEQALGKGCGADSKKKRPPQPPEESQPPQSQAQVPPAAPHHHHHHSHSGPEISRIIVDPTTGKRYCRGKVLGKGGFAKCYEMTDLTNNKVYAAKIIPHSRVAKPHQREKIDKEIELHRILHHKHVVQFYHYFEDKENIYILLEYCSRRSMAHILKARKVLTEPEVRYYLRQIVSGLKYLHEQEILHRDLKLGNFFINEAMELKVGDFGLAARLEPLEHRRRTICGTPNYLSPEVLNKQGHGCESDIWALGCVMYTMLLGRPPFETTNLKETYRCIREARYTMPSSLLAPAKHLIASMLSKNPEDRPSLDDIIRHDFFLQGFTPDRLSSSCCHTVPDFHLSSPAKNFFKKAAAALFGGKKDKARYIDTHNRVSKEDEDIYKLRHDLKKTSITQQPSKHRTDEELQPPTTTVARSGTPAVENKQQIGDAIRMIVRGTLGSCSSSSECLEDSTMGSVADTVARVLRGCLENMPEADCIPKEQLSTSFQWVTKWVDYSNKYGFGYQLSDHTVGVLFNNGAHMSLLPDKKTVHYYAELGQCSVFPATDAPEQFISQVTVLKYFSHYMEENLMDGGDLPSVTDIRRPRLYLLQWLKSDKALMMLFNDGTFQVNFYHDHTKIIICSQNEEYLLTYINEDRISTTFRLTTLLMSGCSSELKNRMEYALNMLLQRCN
Serine/threonine-protein kinase 33 (Homo sapiens), sequence (Q9BYT3 whole entry, looked up): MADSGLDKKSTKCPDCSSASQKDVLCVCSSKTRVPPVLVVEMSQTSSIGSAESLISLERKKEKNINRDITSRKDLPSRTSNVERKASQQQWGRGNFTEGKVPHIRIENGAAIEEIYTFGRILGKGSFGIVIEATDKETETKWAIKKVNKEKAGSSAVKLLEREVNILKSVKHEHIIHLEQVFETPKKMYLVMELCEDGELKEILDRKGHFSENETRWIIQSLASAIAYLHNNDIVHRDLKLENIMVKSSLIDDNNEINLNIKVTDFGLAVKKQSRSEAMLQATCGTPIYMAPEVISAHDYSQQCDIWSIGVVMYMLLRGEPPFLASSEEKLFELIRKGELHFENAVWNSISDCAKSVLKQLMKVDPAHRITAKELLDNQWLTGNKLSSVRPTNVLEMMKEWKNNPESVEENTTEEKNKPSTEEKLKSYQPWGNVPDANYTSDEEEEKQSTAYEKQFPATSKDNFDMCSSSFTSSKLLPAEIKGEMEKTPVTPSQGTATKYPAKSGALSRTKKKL
Serine/threonine-protein kinase SIK1 (Homo sapiens), sequence (P57059 whole entry): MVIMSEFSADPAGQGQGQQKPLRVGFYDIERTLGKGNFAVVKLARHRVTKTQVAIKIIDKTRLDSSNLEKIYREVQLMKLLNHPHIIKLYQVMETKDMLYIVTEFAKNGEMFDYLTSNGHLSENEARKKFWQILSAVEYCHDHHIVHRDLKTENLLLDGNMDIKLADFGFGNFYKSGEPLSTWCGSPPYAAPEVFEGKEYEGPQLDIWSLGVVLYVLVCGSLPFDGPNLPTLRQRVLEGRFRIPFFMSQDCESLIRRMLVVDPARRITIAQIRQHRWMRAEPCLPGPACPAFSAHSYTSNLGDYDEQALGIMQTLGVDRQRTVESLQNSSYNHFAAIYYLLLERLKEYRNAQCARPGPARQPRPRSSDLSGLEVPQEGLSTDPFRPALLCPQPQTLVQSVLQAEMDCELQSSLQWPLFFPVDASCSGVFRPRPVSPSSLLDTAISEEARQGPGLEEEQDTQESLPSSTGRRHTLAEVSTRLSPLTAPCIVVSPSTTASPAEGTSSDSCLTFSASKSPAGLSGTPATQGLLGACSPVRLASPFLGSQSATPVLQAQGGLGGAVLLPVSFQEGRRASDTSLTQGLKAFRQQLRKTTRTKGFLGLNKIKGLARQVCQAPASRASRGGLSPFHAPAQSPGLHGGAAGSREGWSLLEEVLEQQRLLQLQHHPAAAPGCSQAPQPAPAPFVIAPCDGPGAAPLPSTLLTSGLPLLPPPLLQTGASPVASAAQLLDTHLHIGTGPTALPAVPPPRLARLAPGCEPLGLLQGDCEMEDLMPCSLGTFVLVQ

In the case of `Cc1cc2ncc(-c3ccccc3)nc2cc1C`, the residual activity in test [1] amounted to 110%; in test [2], 108%; in test [3] it was 97%; in [4] it was 104%; in test [5], 102%; in [6], 100%. In addition, the residual activity is 98% in test [7]; 101% in [8]; 106% in [9]; 125% in [10]; 108% in test [11]; 96% in [12]. Moreover, the residual activity is 95% in [13]; 109% in test [14]; 101% in test [15]; 106% in test [16]; 91% in test [17]; 100% in test [18]. Also, the figures for the residual activity in [19] and in test [20] were 101% and 86%, respectively.

For `Oc1n[nH]c2nnc(-c3c(-c4ccccc4)nn4ccccc34)cc12`, the residual activity in test [1] was 89%; in test [2], 97%; in [3], 96%; in [4] it was 101%; in test [5], 98%; in [6], 95%. Moreover, the residual activity in test [7] was determined as 86%; in test [8], 97%; in [9] it was 99%; in test [10] it was 106%; in [11], 105%; in [12] it was 87%. In addition, the residual activity in [13] worked out at 74%; in test [14], 83%; in [15] it was 79%; in test [16], 98%; in test [17], 96%; in [18], 89%. For the same compound, the figures for the residual activity in test [19] and in test [20] were 90% and 67%, respectively.

Take `CCC(=O)Nc1ccc2ncnc(Nc3cccc(Br)c3)c2c1`: the residual activity in test [1] worked out at 13%; in test [2] it was 102%; in [3], 98%; in [4] it was 89%; in test [5], 74%; in test [6], 91%. Also, the residual activity in test [7] was determined as 98%; in test [8], 104%; in [9], 98%; in test [10] it was 125%; in test [11], 84%; in test [12] it was 92%. For the same compound, the residual activity in test [13] is 90%; in test [14] it was 96%; in test [15] it was 86%; in test [16] it was 98%; in [17] it was 91%; in test [18] it was 96%. Besides, the values for the residual activity in test [19] and in test [20] were 95% and 69%, respectively.

For the compound `CC[n+]1c(/C=C/N(C)c2ccccc2)n(-c2ccccc2)c2ccc(-c3nc4ccccc4s3)cc21`, the residual activity in test [1] was found to be 125%; in test [2], 114%; in test [3], 124%; in test [4] it was 106%; in test [5], 99%; in test [6], 89%. The residual activity amounted to 82% in test [7]; 91% in [8]; 95% in test [9]; 103% in [10]; 46% in test [11]; 100% in test [12]. For the same compound, the residual activity was 102% in test [13]; 93% in test [14]; 78% in [15]; 100% in test [16]; 60% in test [17]; 95% in test [18]. The values for the residual activity in test [19] and in [20] were 62% and 104%, respectively.

The values are drawn from ChEMBL document CHEMBL2218924, “A broad activity screen in support of a chemogenomic map for kinase signalling research and drug discovery” (Biochem J, 2013).
